Source: PubChem BioAssay (NCI)
The panel holds about 83,000 compounds, 20% with a hit somewhere; the sample as a whole holds those more often.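 The test compound was applied at a single concentration to cells in 96-well plates for 48 hours, and percent growth was recorded.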 Unmarked numbers belong to inactive results. Active and inactive are the calls of the source. The calls were made as follows: active = growth percent below 10; inactive = the rest.

How the values were obtained:
Test in all cases: NCI-60 one-dose screen, 48 h (100 = growth as untreated, 0 = no growth, -100 = all killed)
SK-MEL-2 melanoma = conditions: 10 µM unless noted
EKVX NSCLC = conditions: 10 µM
SN12C renal = conditions: 10 µM unless noted
UO-31 renal = conditions: 10 µM unless noted
TK-10 renal = conditions: 10 µM unless noted
ACHN renal = conditions: 10 µM unless noted
CAKI-1 renal = conditions: 10 µM unless noted
A498 renal = conditions: 10 µM unless noted
CCRF-CEM leukemia = conditions: 10 µM
MOLT-4 leukemia = conditions: 10 µM unless noted
SR leukemia = conditions: 10 µM unless noted
RPMI-8226 leukemia = conditions: 10 µM unless noted
OVCAR-8 ovarian = conditions: 10 µM unless noted
OVCAR-5 ovarian = conditions: 10 µM unless noted
OVCAR-4 ovarian = conditions: 10 µM unless noted
SK-OV-3 ovarian = conditions: 10 µM unless noted
IGROV1 ovarian = conditions: 10 µM unless noted
NCI/ADR-RES ovarian = conditions: 10 µM unless noted
OVCAR-3 ovarian = conditions: 10 µM unless noted
HS 578T breast = conditions: 10 µM unless noted

Row | SMILES | growth (SK-MEL-2 melanoma) | growth (EKVX NSCLC) | growth (SN12C renal) | growth (UO-31 renal) | growth (TK-10 renal) | growth (ACHN renal) | growth (CAKI-1 renal) | growth (A498 renal) | growth (CCRF-CEM leukemia) | growth (MOLT-4 leukemia) | growth (SR leukemia) | growth (RPMI-8226 leukemia) | growth (OVCAR-8 ovarian) | growth (OVCAR-5 ovarian) | growth (OVCAR-4 ovarian) | growth (SK-OV-3 ovarian) | growth (IGROV1 ovarian) | growth (NCI/ADR-RES ovarian) | growth (OVCAR-3 ovarian) | growth (HS 578T breast)
1 | O=C1C(Cl)=C(Nc2ccc(Nc3ccccc3)c(NC3=C(Cl)C(=O)c4ccccc4C3=O)c2)C(=O)c2ccccc21 | 106% | 65.8% | 85% | 57.3% | 27.8% | 34.4% | 45.3% | 53% | 37.9% | 37.3% | 44.6% | 27.4% | 71.5% | 141% | 54.8% | 80.5% | 68.6% | 86.4% |  | 
2 | N#Cc1ccc(NC2c3ccccc3CC2O)cc1 (configuration not stated) | 103% | 114% | 107% | 83.1% | 119% | 104% | 106% | 115% | 94.6% | 91.5% | 99.3% | 96.3% | 122% | 113% |  | 106% | 116% | 115% | 129% | 
3 | COc1ccc2c(N)ncc(C#Cc3cc(C(=O)Nc4ccc(CN5CCN(C)CC5)c(C(F)(F)F)c4)cnc3C)c2c1 | -15.4% (active) | -1.21% (active) | -45.4% (active) | -45.1% (active) | -60.2% (active) | -78.5% (active) | 39.9% | 15.4% | -25.4% (active) | -36.6% (active) |  | -45.1% (active) | -34.7% (active) | -21.6% (active) | 0.668% (active) | 24.5% | -71.6% (active) | 16% | 11.7% | 30%
4 | CC1C(=O)CCCC1=O | 99% | 110% | 95.6% | 86.7% | 102% | 104% | 100% | 138% | 92.1% | 95.1% | 97.6% | 101% | 107% | 104% |  | 108% | 102% | 113% | 118% | 
5 | Nc1nc2c(c3cnccc13)C(c1cccc(Cl)c1)Cc1cnccc1-2 (configuration not stated) | 26.8% | 24.2% | 33.8% | 26.1% | 23.9% | 15% | 25.2% | -5.65% (active) | 13.3% | 16.5% |  | 8.24% (active) | 29.3% | 40.4% | 32.1% | 32% | 35.9% | 6.79% (active) | 10.1% | 38.9%
6 | CCCCCCCCCCCCCCCCC(=O)O.CCCCCCCCCCCCCCCCCC(=O)O.CCCCCCCCCCCCCCCCCC(=O)O.CCCCCCCCCCCCCCCCCC(=O)O.CCCCCCCCCCCCCCCCCC(=O)O.CO[CH-]OC12COC1CC(O)C1(C)C(O)C(OC(C)O)C3=C(C)C(OC(=O)C(O)C([NH-])c4ccccc4)CC(O)(C(OC(=O)c4ccccc4)C21)C3(C)C.[Cu+].[Zn].[Zn].[Zn].[Zn].[Zn] (configuration not stated) | 69.3% | 29.5% | 29.9% | 27.2% | 48% | 36.2% | 27% | 45.6% | 23.7% | 29% | 37.4% | 22.4% | 45.4% | 24.9% | 40.1% | 39.4% | 33.4% | 42.4% |  | 10.5%
7 | CCOC(=O)c1cc(C(=O)c2ccc(Br)cc2)n2cc(C)cc(C)c12 | 91.3% | 99.5% | 101% | 86.8% | 114% | 104% | 82.1% | 78.4% | 83.9% | 98.9% | 98.1% | 83.7% | 102% | 115% | 91.6% | 86.2% | 102% | 99.6% | 104% | 89.2%
8 | CCCCCCCCCCCCCCCCCC1=NCCN1CS(=O)(=O)O | 69.9% | 80.1% | 53.2% | 16.6% | 89.4% | 47.7% | 17.3% | 87.2% | -5.55% (active) | 12.3% | -3.33% (active) | 65% | 36.1% | 76.9% | 82.4% | 70.4% | -23.8% (active) | 59.2% | 50.9% | 
9 | COc1cc(NC(C)CCCN)c2nccc(C)c2c1OC (configuration not stated) | 95.2% | 99.4% | 82% | 89.5% | 114% | 100% | 99.9% | 83.7% | 64.8% | 73.1% | 69.4% | 65.7% | 98.2% | 91.8% | 29% | 96.1% | 92.8% | 98.2% | 44.4% | 87.3%
10 | c1ccc(Nc2ccccn2)cc1 | 102% | 108% | 94.6% | 88% | 95.5% | 106% | 101% | 122% | 85% | 84% | 80.2% | 89.1% | 107% | 106% |  | 105% | 101% | 109% | 116% | 106%
11 | Cc1ccc(C(=O)Nc2ccc(CN3CCN(C)CC3)c(C(F)(F)F)c2)cc1C#Cc1cncc2ncccc12 | -78.7% (active) | -71.8% (active) | -98.2% (active) | -96.3% (active) | -98.8% (active) | -98.9% (active) | 1.96% (active) | -95.5% (active) | -56.2% (active) | -58.9% (active) |  | -53.5% (active) | -76.8% (active) | -93.9% (active) | -87.5% (active) | -12.6% (active) | -82.7% (active) | 4.19% (active) | 24.8% | -32.4% (active)
12 | CC1=C[C@@H]2c3c(c(O)c(O)c4oc5cc(O)cc(O)c5c(=O)c34)[C@@H](c3cc(O)c(O)c4oc5cc(O)cc(O)c5c(=O)c34)[C@@H]2C(C)(C)C1 | -22.2% (active) | 8.51% (active) | 2.58% (active) | -10.2% (active) | 13.8% | 12.4% | 19.8% | -14% (active) | 3.51% (active) | 4.1% (active) | 4.52% (active) | -4.75% (active) | 7.34% (active) | 19.6% | 22.3% |  | 12.9% | 68.8% | -10.4% (active) | 8.08% (active)
13 | O=C(N/N=C/c1cc(Cl)ccc1O)C(=O)N/N=C/c1cc(Cl)ccc1O | 109% | 69.2% | 79.5% | 48.2% | 76.3% | 53.4% | 37.2% | 81.3% | 39.7% | 55.9% | 51.3% | 71.9% | 60.8% | 72.5% |  | 64.1% | 50.3% | 44.2% | 15.5% | 
14 | CCCCCCCCC/C(=N\NC(=O)c1ccncc1)c1ccc(O)c(O)c1O | 38.5% | 34.5% | 25.7% | 20.8% | 43.1% | 15.8% | 14.3% | 45% | 9.71% (active) | 15.5% | 6.56% (active) | 27.1% | 13.8% | 48.6% |  | 24.3% | 24.9% | 7.59% (active) | 25.6% | 
15 | CC(=O)Nc1nc(C)c(C(=O)NN)s1 | 24.7% | 143% | 95.2% | 86.1% | 203% | 93.6% | 125% | 106% | 94.9% | 111% | 107% | 120% | 111% | 100% | 118% | 102% | 95% | 98.6% | 104% | 86%
16 | CCS(=O)(=O)OCCO[C@H]1Cc2cc3ccc(=O)oc3cc2OC1(C)C | 96.8% | 107% | 107% | 86.9% | 102% | 107% | 95% | 102% | 115% | 107% | 111% | 113% | 101% | 107% | 106% |  | 109% | 107% | 108% | 98%
